# Most compounds without a hit are left out; they make up all but 12% or so of the library.
# Sm TGR inh: qHTS Assay for the Inhibitors of Schistosoma Mansoni Peroxiredoxins. AID 485364, 2010. Schistosoma mansoni thioredoxin glutathione reductase (TGR), Q962Y6. purified TGR, DTNB reduction, TNB absorbance 405 nm. Potency, µM (titrated, usually from 114 µM), for the others: at the top dose activity change, negative = inhibition, hits mostly inhibitors. actives 3% (n = 360,000); active = well fitted inhibition curve with a large enough effect; inconclusive = small, poorly fitted or top-dose-only effect; inactive = no such curve, though single readings can be large or run the other way; also: potency is read from the fitted curve at half-maximal effect; % is scaled to controls: 0 for no effect and ±100 for the full control effect; nearly all actives have a fitted effect of over 60% in size
#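 TGR 20 nM + NADPH 100 uM (dispensed conc.), cpd preinc 15 min RT; start with NADPH (500 uM addition) then DTNB (15 mM addition). Kinetic TNB absorbance, 405 nm filter. Four-parameter Hill fit across titration.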
# Shiga toxin inh: A qHTS for Small Molecule Inhibitors of Shiga Toxin; Vero cells, Shiga toxin protein synthesis inhibition reporter; actives 9.2% (n = 290,000); inhibition, % at 38.7 µM; in the data active = inhibition mostly above about 28%, no sharp cut-off; inactive = mostly below about 43%; also: 0% is about no effect
# FMDV antiviral: High Throughput Screening for Foot and Mouth Disease Virus Antivirals. FMDV antiviral cell-based qHTS. Potency, µM (doses to about 57.9 µM), for the others: at the top dose activity change, negative = inhibition, actives largely listed as inhibitors. actives 1.2% (n = 410,000). AID 1159524, 2015; calls by dose curve; tested in HEK293T cells; also: read-out not given here; potency is read from the fitted curve at half-maximal effect; % is scaled to controls: 0 for no effect and ±100 for the full control effect; nearly all actives have a fitted effect of over 45% in size
# CHX counter: Cycloheximide Counterscreen for Small Molecule Inhibitors of Shiga Toxin. AID 2314, 2010. max response, %. actives 12% (n = 300,000). cell reporter, cycloheximide protein synthesis inhibition counterscreen; in the data active = max response mostly above about 13%, no sharp cut-off; inactive = mostly below about 14%; also: read at 38.3 µM for the half of the compounds with a filed dose; 0% is about no effect
# An asterisk follows results filed as active; ? = inconclusive; . = no result given; + = active, no number; [ ] = another dose, or the depositor's remark.
SMILES,Sm TGR inh,Shiga toxin inh,FMDV antiviral,CHX counter
C/C(=N\N1C(=O)c2ccccc2NC1c1ccccc1)c1ccccc1O (stereo not given),.,66.6*,14.7%,23.1*
O=C(O)c1cccc(CSc2nnc(Cc3ccccc3)o2)c1,10.1%,44.3*,9.0%,14.7
COc1ccc(NS(=O)(=O)c2ccc(-c3cnc(C4CC4)o3)cc2)cc1Cl,6.6%,.,-3.6%,.
Cc1nn(CC(=O)NCCc2ccccc2Cl)c(=O)c2nn(-c3ccccc3)c(C)c12,9.2%,.,-12.2%,.
CC(C)c1nc2ccc(C(=O)NCCCN3CCN(c4ccccc4F)CC3)cc2o1,-9.1%,.,-35.5%,.
CC(NC(=O)c1ccco1)C(=O)OCC(=O)c1ccc(Cl)s1 (stereo not given),?,-8.6,0.9%,-2.0
CCOc1ccc(-n2c(C)nc3cc(C(=O)NCc4ccc(C)cc4)ccc32)cc1,3.5%,.,1.1%,.
O=C(Cn1ncn2c(cc3ccccc32)c1=O)NCc1ccco1,31.6µM*,17.7,.,-3.1
CN(C)c1ccc(N=Nc2ccccc2Br)cc1,-5.2%,37.0*,-54.5%,38.1*
COc1ccccc1CN(Cc1nc2ccccc2c(=O)[nH]1)C(=O)Nc1cccc(C)c1,3.3%,44.1*,.,19.3*
COc1ccc2nc(-c3cccc(N)c3)[nH]c2c1,?,32.3,0.0%,18.3*
CCOc1ccc(/C=C2\SC(=S)N(CCCC(=O)NCCCN3CCOCC3)C2=O)cc1,-0.8%,-20.2,11.2µM*,-11.1
COC(=O)/C(C#N)=C/c1c[nH]c2ccccc12,-1.6%,102.9*,28.0%,37.3*
CCOc1ccc2nc(SCC(=O)NC(=O)NCc3ccco3)sc2c1,-1.9%,2.2,-0.8%,3.2
COc1cccc(NC(=O)C2CCN(S(=O)(=O)c3ccc4c(c3)CC(C)N4C(C)=O)CC2)c1 (stereo not given),0.9%,10.2,-17.4%,-2.3
C=CC1CN2CCC1C[C@H]2C(O)c1ccnc2ccc(OC)cc12 (stereo not given in full),.,.,0.9%[97.4 µM],.
Cc1[nH]c2ccccc2c1C(=O)CN1CCC(C)CC1,?,-10.4,-0.1%,-3.6
CCN1C(=O)/C(=C\c2nc3ccccc3c(=O)n2-c2ccccc2)c2ccccc21,1.0%,-10.9,14.1µM*,-3.1
CC(C)c1ccc(NC(=O)[C@H]2O[C@@H]3OC(C)(C)O[C@@H]3[C@H]3OC(C)(C)O[C@H]32)cc1,0.2%,.,5.7%,.
COc1ccc(-c2cn3cccc(C)c3n2)cc1Br,-12.7%,150.3*,48.8%,76.0*
Cc1cccc(NC(=O)Nc2cccs2)c1C,-10.0%,.,30.0%,.
Cc1cc(NCC2CCCCC2)nc2ccccc12,-3.4%,50.7*,-2.1%,37.8*
CC1CCN(S(=O)(=O)c2ccc3c(c2)oc(=O)n3CC(=O)NC(C)c2ccccc2)CC1 (stereo not given),2.2%,.,0.0%,.
CCOc1ccc(NC(=O)C2C(c3ccccc3)C2(Cl)Cl)cc1 (stereo not given),-10.0%,41.7*,-7.4%,21.0*
Cc1cccnc1CCNC(=O)CCc1nnc(CCc2ccccc2)o1,1.3%,6.8,6.4%,9.0
SMILES,Sm TGR inh,Shiga toxin inh,FMDV antiviral,CHX counter
CCOC(=O)c1cnc2ccc(C)cc2c1Sc1ccc(F)cc1,-33.0%,67.2*,?,43.0*
Cc1ccc(C2CC(c3ccco3)=NN2S(C)(=O)=O)cc1 (stereo not given),?,40.1*,88.9%,28.0*
Cc1cccnc1CN1CCN(C(=O)CCc2nnc(CCc3ccccc3)o2)CC1,-2.7%,73.6*,17.8%,24.5*
Cc1ccc(NC(=O)Nc2cn(CC(C)C)c(=O)c3ccccc23)cc1N(C)C,-14.6%,.,-4.4%,.
CC(C)Cn1c(=O)c2sccc2n2c(CCCC(=O)N3CCN(c4ccc(F)cc4)CC3)nnc12,4.7%,.,?,.
COc1cccc(NC(=O)CSc2nc3ccc(NC(=O)c4ccco4)cc3s2)c1,4.2%,.,39.8µM*,.
CSc1ccccc1OCc1cc(C(=O)NCc2csc(C(C)C)n2)no1,-10.6%,14.6,-4.5%,16.9*
COCC(=O)Nc1cc(C(=O)N2CCCC2c2nccs2)c2c(c1)nc(-c1ccncc1)n2C (stereo not given),.,.,-4.5%,.
Cc1c(NC(=O)OC(C)C)sc(=S)n1C,35.5µM*,-0.9,-26.2%,-2.5
Cc1ccc(CNC(=O)c2cc3sccc3n2Cc2ccc(Cl)cc2)cc1,2.2%,.,-8.4%,.
Cc1ccc(/C=C/C(=O)Nc2nnc(C)s2)o1,?,61.2*,36.4%,8.4
CC(=O)c1ccc(NC(=O)c2c(C)nn(-c3ccccc3)c2Cl)cc1,-24.6%,-7.7,0.0%,-3.0
COc1ccc(OC)c(-c2c3c([nH]c(=S)c2C#N)CCCC3)c1,-18.1%,6.3,1.7%,-7.0
O=C(CSc1nnc(Cc2ccccc2)o1)c1ccc2c(c1)OCO2,0.1%,.,6.2%,.
O=c1ccc2c(OCCCCOc3ccccc3)c3ccoc3cc2o1,.,0.7,.,19.1
CCOc1ccc(NC(=O)c2ccc(NC(=O)COC(=O)Cc3ccc(OC)cc3)cc2)cc1,.,60.2*,44.3%,17.6
CCC(=O)N1c2ccc(S(=O)(=O)N3CCC(C)CC3)cc2CC1C (stereo not given),2.8%,.,-1.1%,.
CN(C)c1c(F)cc(C(=O)NCc2ccccc2)cc1F,4.6%,5.1,7.8%,20.0*
COc1ccc(NC(=O)c2cc(S(=O)(=O)N3CCCC(C)C3)cn2C)c(OC)c1 (stereo not given),0.7%,.,-6.5%,.
O=C(c1ccc(Br)cc1)C(CN1CCOCC1)c1ccccc1 (stereo not given),3.55µM*,26.1,17.8µM*,4.9
COc1ccc(S(=O)(=O)NCCc2sc3nc(-c4ccc(C)cc4)nn3c2C)cc1C,-4.0%,.,4.4%,.
Cc1nn(-c2ccccc2)c(Cl)c1C(=O)NCC(C)c1ccccc1 (stereo not given),14.9%,73.7*,9.0%,43.4*
Cc1nnc(NCc2cccc(Cl)c2)c2ccccc12,0.9%,-11.7,-6.3%,-4.1
Cc1ccc(S(=O)(=O)NCc2nc(-c3cccc(C)c3)no2)cc1,0.3%,.,6.6%,.
Cc1cc(=O)[nH]c(SCc2cn3ccccc3n2)n1,-5.3%,9.7,2.3%,5.8
SMILES,Sm TGR inh,Shiga toxin inh,FMDV antiviral,CHX counter
COc1ccc(S(=O)(=O)c2nnn(-c3ccccc3F)c2C)cc1,1.3%,.,-3.7%,.
CCOc1ccc(NC(=O)CSc2ccccc2N)cc1,22.9%,118.4*,73.4%,38.6*
Cc1ccccc1NC(=O)c1c(C)nn(-c2ccccc2)c1Cl,-9.3%,68.6*,4.8%,37.8*
O=C(Nc1ccc(Cn2cccn2)cc1)c1ccc(COc2cccc(Br)c2)cc1,-2.8%,21.7,-21.5%,18.6*
O=C(Cc1ccc2c(c1)OCO2)N1CCOc2ccc(CN3CCOCC3)cc2C1,.,.,10.3%,.
COc1cccc(-n2ccnc2SCC(=O)Nc2ccc(Cl)c(Cl)c2)c1,-0.6%,.,-6.5%,.
O=C(c1ccc2c(c1)CCN2S(=O)(=O)c1ccc(Cl)cc1)N1CCN(c2ccc(F)cc2)CC1,0.4%,.,-26.9%,.
N=C1CCCN1CC(=O)c1ccc(Br)cc1,-1.6%,+,0.0%,45.6*
O=C(NCCCN1CCOCC1)c1cc(-c2ccc(Br)cc2)on1,-21.3%,20.7,-25.7%,14.3

# Screening data deposited in PubChem BioAssay by National Center for Advancing Translational Sciences (NCATS).
